Results filed as inconclusive are left out. The source made the active and inactive calls. The call rests on the fitted dose curve; in most records, active means well fitted curve in the direction sought with a large enough effect; inconclusive means small, poorly fitted or top-dose-only effect, or another doubt; inactive means no such curve, though single readings can be large; an effect the other way counts as inactive or inconclusive.
Key:
[1] = tested on: NIH3T3; assay: qHTS assay to identify novel small-molecules to repurpose for Merkel cell carcinoma treatment (AID 1296009); details: MCC and control cell lines, CellTiter-Glo viability, 72 h; at 44.8 µM (top of the series) unless noted; further: nearly all actives have a fitted effect of over 60% in size
Summary of the method: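 Cell viability, measured as CellTiter-Glo luminescence, was normalized between DMSO and no-cell wells. The cells had been exposed to 8- or 11-point compound dilutions for 72 hr at 37 degree celsius.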

[2] = tested on: C33A; assay: Primary qHTS to identify gynecologic anti-cancer compounds using libraries of approved drugs and bioactive compounds (AID 1345084); details: Gynecologic cancer cell panel viability, ATPlite luminescence, 48 h; series mostly up to 57.5 µM; further: on the % scale 0 is the no-effect control and ±100 the full control effect; nearly all actives have a fitted effect of over 55% in size
Summary of the method: (§1)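 Five-point cytotoxicity, 48 h drug exposure at 37 C, 5% CO2, on cells seeded 16 h beforehand. ATP content read by ATPlite luminescence.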

[3] = tested on: CAOV3; assay: as above; details: Gynecologic cancer cell panel viability, ATPlite luminescence, 48 h; series mostly up to 57.5 µM
Summary of the method: as §1

[4] = tested on: CASKI; assay: as above; details: Gynecologic cancer cell panel viability, ATPlite luminescence, 48 h; series mostly up to 57.5 µM
Summary of the method: as §1

[5] = tested on: Es-2; assay: as above; details: Gynecologic cancer cell panel viability, ATPlite luminescence, 48 h; series mostly up to 57.5 µM
Summary of the method: as §1

[6] = tested on: HeLa; assay: as above; details: Gynecologic cancer cell panel viability, ATPlite luminescence, 48 h; series mostly up to 57.5 µM
Summary of the method: as §1

[7] = tested on: Hek293T; assay: as above; details: Gynecologic cancer cell panel viability, ATPlite luminescence, 48 h, control line for the selectivity index; series mostly up to 57.5 µM
Summary of the method: as §1

[8] = tested on: JEG-3; assay: as above; details: Gynecologic cancer cell panel viability, ATPlite luminescence, 48 h; series mostly up to 57.5 µM
Summary of the method: as §1

CCOc1ncc(S(=O)(=O)N2CCN(CC)CC2)cc1-c1nc2c(CC)n(CCOC)nc2c(=O)[nH]1
inactive: outcome [1] | Potency [2] | Potency [3] | outcome [4] | Potency [5] | Potency [6] | Potency [7] | Potency [8]

CCCCS(=O)(=O)NC(Cc1ccc(OCCCCC2CCNCC2)cc1)C(=O)O (stereo unspecified)
inactive: outcome [1] | Potency [2] | Potency [3] | outcome [4] | Potency [5] | Potency [6] | Potency [7] | Potency [8]

Fc1cccc(CN(C2=NCCN2)c2c(Cl)cccc2Cl)c1
inactive: outcome [1] | Potency [2] | Potency [3] | outcome [4] | Potency [5] | Potency [6] | Potency [7] | Potency [8]

O=C(C[C@@H]1C(C(=O)O)=CO[C@@H](O[C@@H]2O[C@H](CO)[C@@H](O)[C@H](O)[C@H]2O)/C1=C\CO)OCCc1ccc(O)cc1
inactive: outcome [1] inactive [at 17.4 µM] | Potency [2] | Potency [3] | outcome [4] | Potency [5] | Potency [6] | Potency [7] | Potency [8]

Cc1c(O)cc2c(c1O)COC1(O)CCCOC21 (stereo unspecified)
inactive: outcome [1] | Potency [2] | Potency [3] | outcome [4] | Potency [5] | Potency [6] | Potency [7] | Potency [8]

Cc1ccc2nc(NC(=O)CSc3nc4c(c(=O)n3-c3ccc(F)cc3)SCC4)sc2c1
inactive: outcome [1] | Potency [2] | Potency [3] | outcome [4] | Potency [5] | Potency [6] | Potency [7] | Potency [8]

C=C(C(=O)O)[C@@H]1CC[C@@]2(C)CC[C@@H](O)C(=C)C2C1 (stereo partly specified)
inactive: outcome [1] | Potency [2] | Potency [3] | outcome [4] | Potency [5] | Potency [6] | Potency [7] | Potency [8]

O=C(Nc1cc(-c2ccccc2)nn1-c1ccccc1)c1ccc([N+](=O)[O-])cc1
inactive: outcome [1] | Potency [2] | Potency [3] | outcome [4] | Potency [5] | Potency [6] | Potency [7] | Potency [8]

Cc1cn2cc(CC(=O)N3CCC4(CC3)CN(Cc3ccc(-n5nccn5)cc3Cl)C4)nc2s1
inactive: outcome [1] | Potency [2] | Potency [3] | outcome [4] | Potency [5] | Potency [6] | Potency [7] | Potency [8]

Cc1ccc(Cl)cc1N(CC(=O)Nc1c(F)cccc1F)S(C)(=O)=O
inactive: outcome [1] | Potency [2] | Potency [3] | outcome [4] | Potency [5] | Potency [6] | Potency [7] | Potency [8]

Cn1cc(CCn2cnc(-c3cnn(C)c3)c2-c2ccc(C#N)cc2)cn1
inactive: outcome [1] | Potency [2] | Potency [3] | outcome [4] | Potency [5] | Potency [6] | Potency [7] | Potency [8]

CC(/C=C/C=C(\C)C(=O)O[C@@H]1O[C@H](CO[C@@H]2O[C@H](CO)[C@@H](O)[C@H](O)[C@H]2O)[C@@H](O)[C@H](O)[C@H]1O)=C\C=C\C=C(C)\C=C\C=C(/C)C(=O)O[C@@H]1C[C@](O)(C(=O)O)C[C@@H](O)[C@H]1OC(=O)/C=C/c1ccc(O)c(O)c1
inactive: outcome [1] inactive [at 9.27 µM] | activity change, negative = cytotoxicity [2] 17.9% [at 11.6 µM] | activity change, negative = cytotoxicity [3] -20% [at 11.6 µM] | activity change, negative = cytotoxicity [4] 21.7% [at 11.6 µM] | activity change, negative = cytotoxicity [5] 1.04% [at 11.6 µM] | activity change, negative = cytotoxicity [6] 2.81% [at 11.6 µM] | activity change, negative = cytotoxicity [7] -2.06% [at 11.6 µM] | activity change, negative = cytotoxicity [8] 7.27% [at 11.6 µM]

COc1ccc(OC)c(C2C(C#N)=C(N)Oc3n[nH]c(-c4ccc5ccccc5c4)c32)c1 (stereo unspecified)
inactive: outcome [1] | Potency [2] | Potency [3] | outcome [4] | Potency [5] | Potency [6] | Potency [7] | Potency [8]

C/C=C(\C)C(=O)OC[C@H]1O[C@@H](O[C@H]2[C@@H](O[C@H]3O[C@H](COC(=O)/C(C)=C/C)[C@@H](O)[C@H](O)[C@H]3O[C@@H]3O[C@H](COC(=O)/C(C)=C/C)[C@@H](O)[C@H](OC(=O)/C(C)=C/C)[C@H]3O)O[C@H](COC(=O)/C(C)=C/C)[C@@H](O)[C@@H]2O)[C@H](O)[C@@H](O)[C@@H]1O
inactive: outcome [1] inactive [at 9.27 µM] | activity change, negative = cytotoxicity [2] -2.71% [at 11.6 µM] | activity change, negative = cytotoxicity [3] -1.73% [at 11.6 µM] | activity change, negative = cytotoxicity [4] 3.51% [at 11.6 µM] | activity change, negative = cytotoxicity [5] 2.21% [at 11.6 µM] | activity change, negative = cytotoxicity [6] -5.02% [at 11.6 µM] | activity change, negative = cytotoxicity [7] -12.9% [at 11.6 µM] | activity change, negative = cytotoxicity [8] -4.46% [at 11.6 µM]

CC(=O)[C@@H]1C[C@H](C(C)(C)O[C@@H]2O[C@H](CO)[C@@H](O)[C@H](O)[C@H]2O)CC[C@@]2(CO)OC(=O)C[C@@H]12
inactive: outcome [1] inactive [at 17.4 µM] | Potency [2] | Potency [3] | outcome [4] | Potency [5] | Potency [6] | Potency [7] | Potency [8]

CC(=O)O[C@@]1(C)[C@@H]2CC(=C(C)C)C(=O)C[C@@]2(C)CC[C@H]1OC(=O)C1(C)OC1C (stereo partly specified)
inactive: outcome [1] | Potency [2] | Potency [3] | outcome [4] | Potency [5] | Potency [6] | Potency [7] | Potency [8]

CC/C=C\[C@H](O)[C@H](O)C1=C(C)C(=O)[C@]2(O1)C(=O)N[C@@](O)(C(=O)c1ccccc1)[C@@H]2O
inactive: outcome [1] inactive [at 17.4 µM] | Potency [2] | Potency [3] | outcome [4] | Potency [5] | Potency [6] | Potency [7] | Potency [8]

Source: PubChem BioAssay (NCATS)
